From PubChem BioAssay (Tox21)
Values joined by “and” are separate entries in the source; they are usually repeats but may differ in a detail not shown here. Equal entries are not always repeated. Records with an inconclusive call do not appear. Where a call stands in place of a potency, no number is given. Some compounds were tested as several samples or in several runs, with calls that do not always agree. Active and inactive are the calls of the source. Unless noted, the call rests on the fitted dose curve; in most records, active means well fitted curve in the direction sought with a large enough effect in the repeat runs; inconclusive means weak or mixed curves; inactive means no such curve, though single readings can be large; an effect the other way counts as inactive or inconclusive.

Columns and labels:
[1] = qHTS assay to identify small molecule agonists of the hypoxia (HIF-1) signaling pathway - cell viability counter screen (AID 1224844; calls by dose curve; further: nearly all actives have a fitted effect of over 50% in size; further: potency means the concentration at half of the fitted maximal effect)
Outline: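 Cytotoxicity measured by CellTiter-Glo ATP luminescence in the wells also read for beta-lactamase signal. Cells were HRE-bla ME-180 (2,000/well, 0.5% dialyzed FBS), exposed to compounds for 17 h at 37C.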

[2] = qHTS assay to identify small molecule agonists of H2AX (AID 1224845; active means well fitted activation curve with a large enough effect in the signal ratio in the repeat runs, not every such curve was filed as active; the % refers to the signal ratio; further: potency means the concentration at half of the fitted maximal effect)
Outline: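 Wild-type CHO-K1 cells, plated overnight, exposed 3hr at 37C to 15 concentrations (0.76% DMSO final). Lysed, then HTRF anti-pH2AX (S139) cryptate and anti-H2AX-d2 antibodies, 24 hr room temperature; 665/620 nm emission read.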

[3] = qHTS assay to identify small molecule agonists of H2AX - cell viability counter screen (AID 1224847; calls by dose curve; further: nearly all actives have a fitted effect of over 30% in size; further: potency means the concentration at half of the fitted maximal effect)
Outline: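 CHO-K1 wt, 1000 cells/well, o/n 37C; cpds 15 conc, 3 h 37C, 0.76% DMSO; CellTiter-Glo, 30 min RT, luminescence.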

[4] = qHTS RealTime-Glo MT Cell Viability Assay in HepG2 cells - 24 hour (AID 1224867); further: nearly all actives have a fitted effect of over 50% in size; further: potency means the concentration at half of the fitted maximal effect
Outline: (§1)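 qHTS, HepG2, 600 cells/well, RealTime-Glo (NanoLuc + prosubstrate) added with cells; 5 h preincubation; DMSO compound addition; 37 C; luminescence at 0/8/16/24/32/40 h.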

[5] = A CellTox Green Cytotoxicity Assay to monitor cytotoxicity in HEK293 cells - 0 hour (AID 1224869); further: nearly all actives have a fitted effect of over 50% in size
Outline: (§2)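 Fluorescence from a DNA-binding dye excluded by viable cells was measured repeatedly in the same HEK293 wells (600 cells/well) during continuous compound exposure at 37 C. Each assay gives one read point: 0, 8, 16, 24, 32 or 40 h.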

[6] = qHTS RealTime-Glo MT Cell Viability Assay in HepG2 cells - 40 hour (AID 1224870); further: nearly all actives have a fitted effect of over 50% in size; further: potency means the concentration at half of the fitted maximal effect
Outline: (§3)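 HepG2 cells (600/well) mixed with RealTime-Glo MT reagent, settled 5 h at 37 C/5% CO2 before compound addition. Nonlytic NanoLuc luminescence from viable-cell prosubstrate reduction read repeatedly during 40 h treatment at 37 C.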

[7] = A CellTox Green Cytotoxicity Assay to monitor cytotoxicity in HEK293 cells - 40 hour (AID 1224871); further: nearly all actives have a fitted effect of over 45% in size; further: potency means the concentration at half of the fitted maximal effect
Outline: as §2

[8] = qHTS RealTime-Glo MT Cell Viability Assay in HepG2 cells - 8 hour (AID 1224873); further: nearly all actives have a fitted effect of over 55% in size; further: potency means the concentration at half of the fitted maximal effect
Outline: as §3

[9] = A CellTox Green Cytotoxicity Assay to monitor cytotoxicity in HEK293 cells - 24 hour (AID 1224875); further: nearly all actives have a fitted effect of over 45% in size; further: potency means the concentration at half of the fitted maximal effect
Outline: as §2

[10] = A CellTox Green Cytotoxicity Assay to monitor cytotoxicity in HepG2 cells - 16 hour (AID 1224876); further: nearly all actives have a fitted effect of over 45% in size; further: potency means the concentration at half of the fitted maximal effect
Outline: (§4)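 Real-time cytotoxicity: fluorescence of a cell-impermeant cyanine dye binding DNA of dead HepG2 cells, measured repeatedly (0–40 h) during compound exposure at 37 C. Cells seeded 600/well with reagent, dosed after 5 h.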

[11] = qHTS RealTime-Glo MT Cell Viability Assay in HepG2 cells - 32 hour (AID 1224877); further: nearly all actives have a fitted effect of over 55% in size; further: potency means the concentration at half of the fitted maximal effect
Outline: as §1

[12] = A CellTox Green Cytotoxicity Assay to monitor cytotoxicity in HepG2 cells - 24 hour (AID 1224878); further: nearly all actives have a fitted effect of over 45% in size; further: potency means the concentration at half of the fitted maximal effect
Outline: as §4

[13] = A CellTox Green Cytotoxicity Assay to monitor cytotoxicity in HepG2 cells - 40 hour (AID 1224879); further: nearly all actives have a fitted effect of over 40% in size; further: potency means the concentration at half of the fitted maximal effect
Outline: as §4

[14] = qHTS RealTime-Glo MT Cell Viability Assay in HEK293 cells - 0 hour (AID 1224880)
Outline: (§5)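 Luminescence, which tracks viable cell number through reduction of the prosubstrate to a NanoLuc substrate, was read over continuous 37 C culture. Cells (600/well) were premixed with reagent and rested 5 h before 23 nL of compound in DMSO was pinned.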

[15] = qHTS RealTime-Glo MT Cell Viability Assay in HEK293 cells - 32 hour (AID 1224868); further: nearly all actives have a fitted effect of over 50% in size; further: potency means the concentration at half of the fitted maximal effect
Outline: (§6)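 Assay medium contained NanoLuc luciferase plus cell-permeant prosubstrate, added with HEK293 cells at 600 cells/well. After 5 h at 37 C/5% CO2 compounds were added; plates stayed at 37 C for 40 h with serial luminescence reads.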

[16] = qHTS RealTime-Glo MT Cell Viability Assay in HEK293 cells - 16 hour (AID 1224872); further: nearly all actives have a fitted effect of over 50% in size; further: potency means the concentration at half of the fitted maximal effect
Outline: as §6

[17] = qHTS RealTime-Glo MT Cell Viability Assay in HEK293 cells - 40 hour (AID 1224874); settings: RealTime-Glo luminescence; max response: stronger effect = lower value; further: nearly all actives have a fitted effect of over 50% in size; further: potency means the concentration at half of the fitted maximal effect
Outline: as §5

[18] = qHTS assay to identify small molecule agonists of the estrogen related receptor (ERR) signaling pathway from Tox21 library (AID 1224849; calls by dose curve; further: nearly all actives have a fitted effect of over 15% in size); settings: ERR reporter cell line, ONE-Glo luciferase, 18 h; at 92.4 µM (top of the series) unless noted
Outline: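 Luminescent agonist read-out (One-Glo, 30-minute room-temperature incubation) following 18-hour compound treatment at 37 C of the ERR cell line, which had been plated 6 hours before dosing.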

[19] = qHTS assay to identify small molecule antagonists of the estrogen related receptor (ERR) signaling pathway from Tox21 library (AID 1224848); further: nearly all actives have a fitted effect of over 50% in size; further: potency means the concentration at half of the fitted maximal effect
Outline: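 Quantitative high-throughput format: ERR reporter cells (2,000/well) pre-incubated 6 h, treated 18 h at 37 C with compounds in DMSO alongside positive and negative controls, then read by ONE-Glo luminescence.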

Row | Compound | Potency [1] | Potency [2] | Potency [3] | Potency [4] | Potency [5] | Potency [6] | Potency [7] | Potency [8] | Potency [9] | Potency [10] | Potency [11] | Potency [12] | Potency [13] | Potency [14] | Potency [15] | Potency [16] | Potency [17] | activity change, positive = activation [18] | Potency [19] | max response [17]
1 | CC1(C)C(/C=C(\Cl)C(F)(F)F)C1C(=O)OC(C#N)c1cccc(Oc2ccccc2)c1 (stereo not drawn) | inactive | inactive | inactive | inactive | inactive | inactive | inactive | inactive | inactive | inactive | inactive | inactive | inactive | inactive | – | – | – | – | – | –
2 | CN(C)C(=S)S | 1.41 µM (active) and 4.86 µM (active) and 4.36 µM (active) | 29 µM (active) and 4.47 µM (active) | inactive | inactive and 11 µM (active) | inactive | – | 9.97 µM (active) and 1.54 µM (active) and 6.92 µM (active) | inactive | – | inactive and 34.7 µM (active) | inactive and 9.77 µM (active) | 22.3 µM (active) and 5.45 µM (active) and 15.5 µM (active) | 15.8 µM (active) and 4.86 µM (active) and 11 µM (active) | inactive | 11.2 µM (active) and 1.73 µM (active) and 11 µM (active) | 1.94 µM (active) and 12.3 µM (active) | 11.2 µM (active) and 1.73 µM (active) and 9.77 µM (active) | – | – | –
3 | Cc1cc(SCc2sc(-c3ccc(C(F)(F)F)c(F)c3)nc2C)ccc1OCC(=O)O | 12.3 µM (active) | inactive | 101 µM (active) | inactive | inactive | inactive | inactive | inactive | inactive | inactive | inactive | – | inactive | inactive | – | – | – | -21.2% (inactive) | – | –
4 | Cc1cc(N=Nc2ccccc2C)ccc1N | inactive | inactive | 113 µM (active) and 89.8 µM (active) | – | inactive | inactive | 49 µM (active) | – | – | inactive | inactive | inactive | 21.9 µM (active) and 19.5 µM (active) | inactive | 21.9 µM (active) | 21.9 µM (active) and 19.5 µM (active) | 21.9 µM (active) | 34.9% (active) and 43.7% (active) | inactive | –
5 | CC[C@H](C)[C@H]1O[C@]2(C=C[C@@H]1C)C[C@@H]1C[C@@H](C/C=C(\C)[C@@H](O[C@H]3C[C@H](OC)[C@@H](O[C@H]4C[C@H](OC)[C@@H](O)[C@H](C)O4)[C@H](C)O3)[C@@H](C)/C=C/C=C3\CO[C@@H]4[C@H](O)C(C)=C[C@@H](C(=O)O1)[C@]34O)O2 | 28.9 µM (active) | inactive | – | – | inactive | – | – | – | inactive | – | – | – | – | inactive | – | – | 10.3 µM (active) | -67% [at 42.5 µM] (inactive) | 7200 nM (active) | –
6 | CC(C)[C@H](C(=O)OC(C#N)c1cccc(Oc2ccccc2)c1)c1ccc(OC(F)F)cc1 (stereo partly drawn) | inactive | inactive | – | inactive | inactive | inactive | inactive | – | inactive | inactive | inactive | inactive | inactive | inactive | inactive | inactive | – | -19.1% (inactive) | 15400 nM (active) | -16.8% (inactive)
7 | Cc1cc(C)c(C2=C(OC(=O)CC(C)(C)C)C3(CCCC3)OC2=O)c(C)c1 | inactive | inactive | – | inactive | inactive | inactive | inactive | inactive | inactive | inactive | inactive | inactive | inactive | inactive | inactive | inactive | – | -1.28% (inactive) | inactive | -6.03% (inactive)
8 | CCC[CH2][Sn]([CH2]CCC)([CH2]CCC)[O]C(=O)c1ccccc1 | 0.549 µM (active) | 505 nM (active) | – | 490 nM (active) | inactive | 389 nM (active) | 0.692 µM (active) | 776 nM (active) | 1950 nM (active) | 692 nM (active) | 436 nM (active) | 692 nM (active) | 549 nM (active) | – | – | 436 nM (active) | 0.389 µM (active) | -78% (inactive) | 486 nM (active) | –
9 | c1ccc2cc3c(cc2c1)-c1cccc2cccc-3c12 | inactive | inactive | inactive | inactive | – | inactive | inactive | – | inactive | inactive | inactive | inactive | – | inactive | inactive | inactive | – | – | inactive | 18.7% (inactive)
